Assay [1] is described as follows: Nuclear factor erythroid 2-related factor 2/antioxidant responsive element (Nrf2/ARE) small molecule agonists: qHTS cell viability counter screen in human keratinocytes (AID 1919968; active = well fitted curve in the direction sought with a large enough effect in the repeat runs; an effect the other way counts as inactive or inconclusive; note: nearly all actives have a fitted effect of over 55% in size; note: potency is the fitted concentration of half-maximal effect). In a few lines:
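CellTiter-Fluor fluorescence, read 1 h after reagent, gave viability in the same wells as the ARE-luciferase assay. KeratinoSens cells (1,500/well) had 23 h compound exposure at 37 C/5% CO2 following 5 h plating.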

Assay [2] is described as follows: Nuclear factor erythroid 2-related factor 2/antioxidant responsive element (Nrf2/ARE) small molecule agonists: luciferase reporter gene qHTS assay in human keratinocytes (AID 1919969; note: nearly all actives have a fitted effect of over 35% in size; note: potency is the fitted concentration of half-maximal effect). (A reporter such as luciferase makes a cellular process visible.)
In assay [3] the target is Gonadotropin-releasing hormone receptor (Homo sapiens) (UniProt P30968). As to the kind of experiment: Human gonadotropin-releasing hormone receptor (GnRHR) small molecule agonists, calcium flux assay in GnRHR-HEK293 cells (AID 1920063). Note: nearly all actives have a fitted effect of over 35% in size. In a few lines: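 Agonist mode: compounds at 15 concentrations, in triplicate, went onto calcium dye-loaded GnRHR-HEK293 cells. Intracellular calcium was then followed as 480/540 nm fluorescence at 1 s intervals over 3 min.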
Gonadotropin-releasing hormone receptor (Homo sapiens), sequence (P30968 whole entry, looked up): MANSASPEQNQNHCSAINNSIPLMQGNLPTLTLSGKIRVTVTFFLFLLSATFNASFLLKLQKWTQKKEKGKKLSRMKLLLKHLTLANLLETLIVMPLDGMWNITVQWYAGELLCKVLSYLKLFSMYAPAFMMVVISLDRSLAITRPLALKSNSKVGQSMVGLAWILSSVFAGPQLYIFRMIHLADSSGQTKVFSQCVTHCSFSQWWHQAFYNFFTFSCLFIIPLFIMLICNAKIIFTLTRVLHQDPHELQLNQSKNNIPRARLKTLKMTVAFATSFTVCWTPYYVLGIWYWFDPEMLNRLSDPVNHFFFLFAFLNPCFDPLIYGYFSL
A general note: A change in cytosolic calcium serves as a functional read-out for many receptors and channels.

For assay [4], the target named is KiSS-1 receptor (Homo sapiens) (UniProt Q969F8). As to the kind of experiment: Human kisspeptin (KISS1R) small molecule agonists, calcium flux assay in KISS1R-HEK293 cells (AID 1920064; active = well fitted curve in the direction sought with a large enough effect in the repeat runs; an effect the other way counts as inactive or inconclusive). The essentials:
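Agonist mode: intracellular calcium rise tracked at 1 s intervals over 3 min (480/540 nm) immediately after compound addition to dye-loaded KISS1R-HEK293 stable cells. Each compound tested at 15 concentrations in triplicate.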

The nature of assay [5]: G protein-coupled receptor (GPCR) small molecule agonists, calcium flux assay: HEK293 wild type cell line counter screen (AID 1920065). In a few lines: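 Calcium flux counter screen: compound added in agonist mode at 15 concentrations in triplicate to dye-loaded parental HEK293 cells. Fluorescence (480/540) read kinetically for 3 min; ATP served as positive control.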
Assay [6] can be described thus: p53 small molecule agonists, cell-based qHTS assay with rat liver microsomes (AID 1963578). The essentials:
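Fluorescence from a beta-lactamase reporter under a p53 response element was measured after cells had been incubated 16 h at 37 C with test compound and rat liver microsomes plus NADPH (0.5 mg/mL final each).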
(In general: qHTS replaces the single test concentration by a dilution series.)

A short description of assay [7]: p53 small molecule agonists, cell-based qHTS assay with human liver microsomes: qHTS cell viability counter screen (AID 1963579). Note: nearly all actives have a fitted effect of over 45% in size. In a few lines:
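Seed p53RE-bla cells at 4,000 per well; incubate 5 h at 37 C; add compound, human liver microsomes and NADPH; incubate 16 h at 37 C; add CellTiter-Glo; after 30 min at room temperature, read luminescence.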

Assay [8] can be described thus: p53 small molecule agonists, cell-based qHTS assay with rat liver microsomes: qHTS cell viability counter screen (AID 1963580). Note: nearly all actives have a fitted effect of over 45% in size. Note: potency is the fitted concentration of half-maximal effect. The essentials: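 Cytotoxicity counter screen: intracellular ATP measured by CellTiter-Glo luminescence in the same wells as the beta-lactamase reporter read, on HCT-116 p53RE-bla cells exposed 16 h at 37 C to compounds with rat liver microsomes and NADPH, each 0.5 mg/mL final.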

Assay [9] in a line: p53 small molecule agonists, cell-based qHTS assay (AID 1963582; active = well fitted activation curve with a large enough effect in the signal ratio in the repeat runs, not every such curve was filed as active; the % refers to the signal ratio). In a few lines: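 Read-out is beta-lactamase FRET fluorescence after 2 h at room temperature with LiveBLAzer B/G substrate. p53 response element-bla cells were treated 16 h at 37 C with compounds in DMSO, added 5 h after seeding.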
Assay [10] has as its target 5-hydroxytryptamine receptor 2A (Homo sapiens) (UniProt P28223). As to the kind of experiment: 5-hydroxytryptamine receptor 2A (HTR2A) small molecule antagonists, cell-based qHTS assay (AID 1963586). Note: nearly all actives have a fitted effect of over 45% in size. Note: potency is the fitted concentration of half-maximal effect. In a few lines:
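CHO cells stably expressing human HTR2A were plated for 18 h at 37 C, then loaded with calcium dye for 1 h. Compounds were preincubated 5 min at room temperature before DOI (4 nM solution) was added. Kinetic fluorescence was read for 3 min.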

Assay [11] has the same target. As to the kind of experiment: 5-hydroxytryptamine receptor 2A (HTR2A) small molecule agonists, cell-based qHTS assay (AID 1963587). Note: nearly all actives have a fitted effect of over 30% in size. In a few lines: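 CHO cells stably expressing human HTR2A, plated 18 h, loaded with calcium dye 1 h at 37 C. Agonist mode: compounds added and intracellular calcium fluorescence recorded kinetically for 2 min at 1 sec intervals.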
In assay [12] the target is Muscarinic acetylcholine receptor M1 (Homo sapiens) (UniProt P11229). As to the kind of experiment: Cholinergic receptor muscarinic 1 (CHRM1) small molecule antagonists, cell-based qHTS assay (AID 1963588). Note: nearly all actives have a fitted effect of over 40% in size. Note: potency is the fitted concentration of half-maximal effect. The essentials:
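Compounds were tested at 15 concentrations in three independent runs. Dye-loaded CHRM1-CHO cells were exposed 5 min at room temperature before stimulation by acetylcholine added at 50nM. Intracellular calcium was read kinetically on FDSS for 3 min.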

Assay [13] shares this target. As to the kind of experiment: Cholinergic receptor muscarinic 1 (CHRM1) small molecule agonists, cell-based qHTS assay (AID 1963589). Note: nearly all actives have a fitted effect of over 35% in size. Note: potency is the fitted concentration of half-maximal effect. The essentials:
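Agonist-mode calcium-flux screen: compounds at 15 concentrations, three independent runs, were pin-transferred onto dye-loaded human CHRM1-CHO cells. Fluorescence was then recorded kinetically every second over minutes.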

Assay [14] concerns the target D(2) dopamine receptor (Homo sapiens) (UniProt P14416). As to the kind of experiment: Dopamine D2 receptor (DRD2) small molecule antagonists, cell-based qHTS assay (AID 1963595; active = well fitted inhibition curve with a large enough effect in the signal ratio in the repeat runs, with a control signal flat; the % refers to the signal ratio). In a few lines: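 HTRF cAMP read-out at 665 and 620 nm emission (340 nm excitation). Antagonist mode: compounds were tested against 12 nM quinpirole in DRD2-HEK293 cells, with 200 nM NKH477 raising cAMP and 0.1 mM Ro20-1724 blocking its breakdown.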

A short description of assay [15]: p53 small molecule agonists, cell-based qHTS assay: qHTS cell viability counter screen (AID 1963581). Note: nearly all actives have a fitted effect of over 45% in size. The essentials: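 Counter screen read by CellTiter-Glo luminescence (ATP content, 30 min at room temperature), run in the same wells as the beta-lactamase reporter read. HCT-116 p53RE-bla cells saw compounds for 16 h at 37 C.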
Assay [16] in a line: cAMP Responsive Elements (CRE) small molecule agonists, cell-based qHTS assay (AID 1963590). In a few lines:
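Agonist mode: compound added to CRE-bla HEK 293T cells (2,000/well, 18 h after plating) for 3 h at 37 C/5% CO2. Reporter activity detected via FRET beta-lactamase substrate, 2 h room-temperature loading.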

A short description of assay [17]: cAMP Responsive Elements (CRE) small molecule antagonists, cell-based qHTS assay (AID 1963591; active = well fitted inhibition curve with a large enough effect in the signal ratio in the repeat runs, not every such curve was filed as active; the % refers to the signal ratio). The essentials: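 Antagonist mode: compounds are added alongside the adenylyl cyclase activator NKH477 (0.25 uM final) to CRE-bla HEK293T cells for 3 h. LiveBLAzer FRET substrate, 2 h at room temperature, reports bla expression.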
Assay [18] has as its target Beta-2 adrenergic receptor (Homo sapiens) (UniProt P07550). As to the kind of experiment: Adrenergic beta2 receptor (ADRB2) small molecule antagonists, cell-based qHTS assay (AID 1963592). Note: series mostly up to about 92 µM; nearly all actives have a fitted effect of over 50% in size. The essentials:
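Assay format: CHO-ADRB2 cells, 18-20hr seeding at 37C/5% CO2, then compound plus 1nM isoproterenol agonist mix for 0.5hr RT. Homogeneous time-resolved fluorescence cAMP detection after 1hr, expressed as 665/615 nm ratio.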

The target is the same in assay [19]. As to the kind of experiment: Adrenergic beta2 receptor (ADRB2) small molecule agonists, cell-based qHTS assay (AID 1963593).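 Note: CHO cells stably overexpressing human ADRB2.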 In a few lines:
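CHO cells stably over-expressing ADRB2 were plated overnight at 37C, then dosed with compounds plus a stimulation mix containing 100uM IBMX and 25uM Ro-20-1724 for 0.5hr at room temperature. cAMP was measured by HTRF competition, 1hr.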

Assay [20] concerns the target D(2) dopamine receptor (Homo sapiens) (UniProt P14416). As to the kind of experiment: Dopamine D2 receptor (DRD2) small molecule agonists, cell-based qHTS assay (AID 1963594). Note: nearly all actives have a fitted effect of over 35% in size. The essentials: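 HEK293 cells stably expressing human DRD2, pre-treated with PDE inhibitor Ro20-1724 (0.1 mM final) and compound 10 min at room temperature, then stimulated with NKH477 (200nM […]) for 30 min. cAMP read by HTRF (665/620 nm).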

Results filed as inconclusive are left out. Activity calls are given as the source filed them. Unless noted, calls come from the whole dose curve.

D(2) dopamine receptor (Homo sapiens), sequence (P14416 whole entry, looked up): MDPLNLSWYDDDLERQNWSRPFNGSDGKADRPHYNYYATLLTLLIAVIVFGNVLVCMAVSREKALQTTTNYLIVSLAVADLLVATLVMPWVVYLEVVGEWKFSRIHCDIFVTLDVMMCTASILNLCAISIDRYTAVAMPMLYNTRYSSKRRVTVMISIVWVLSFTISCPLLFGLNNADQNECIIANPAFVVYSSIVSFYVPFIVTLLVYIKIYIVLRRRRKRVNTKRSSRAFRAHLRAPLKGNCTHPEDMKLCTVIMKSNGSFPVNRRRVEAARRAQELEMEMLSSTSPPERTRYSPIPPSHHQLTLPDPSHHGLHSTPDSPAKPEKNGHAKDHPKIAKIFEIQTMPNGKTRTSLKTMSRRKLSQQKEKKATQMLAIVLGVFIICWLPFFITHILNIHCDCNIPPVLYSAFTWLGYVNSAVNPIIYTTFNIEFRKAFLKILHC
5-hydroxytryptamine receptor 2A (Homo sapiens), sequence (P28223 whole entry, looked up): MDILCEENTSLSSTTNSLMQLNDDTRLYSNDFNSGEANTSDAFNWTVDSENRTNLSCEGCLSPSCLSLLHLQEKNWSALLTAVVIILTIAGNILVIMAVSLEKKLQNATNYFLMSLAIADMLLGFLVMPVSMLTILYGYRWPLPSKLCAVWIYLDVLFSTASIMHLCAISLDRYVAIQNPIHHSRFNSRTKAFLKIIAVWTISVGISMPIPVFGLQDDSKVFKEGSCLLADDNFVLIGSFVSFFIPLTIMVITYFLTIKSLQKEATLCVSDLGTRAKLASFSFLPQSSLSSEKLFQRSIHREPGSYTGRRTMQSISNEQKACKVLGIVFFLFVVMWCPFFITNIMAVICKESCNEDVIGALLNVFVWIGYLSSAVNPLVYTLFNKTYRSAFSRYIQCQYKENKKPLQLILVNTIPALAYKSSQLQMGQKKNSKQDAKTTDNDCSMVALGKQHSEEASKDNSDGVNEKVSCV
Muscarinic acetylcholine receptor M1 (Homo sapiens), sequence (P11229 whole entry, looked up): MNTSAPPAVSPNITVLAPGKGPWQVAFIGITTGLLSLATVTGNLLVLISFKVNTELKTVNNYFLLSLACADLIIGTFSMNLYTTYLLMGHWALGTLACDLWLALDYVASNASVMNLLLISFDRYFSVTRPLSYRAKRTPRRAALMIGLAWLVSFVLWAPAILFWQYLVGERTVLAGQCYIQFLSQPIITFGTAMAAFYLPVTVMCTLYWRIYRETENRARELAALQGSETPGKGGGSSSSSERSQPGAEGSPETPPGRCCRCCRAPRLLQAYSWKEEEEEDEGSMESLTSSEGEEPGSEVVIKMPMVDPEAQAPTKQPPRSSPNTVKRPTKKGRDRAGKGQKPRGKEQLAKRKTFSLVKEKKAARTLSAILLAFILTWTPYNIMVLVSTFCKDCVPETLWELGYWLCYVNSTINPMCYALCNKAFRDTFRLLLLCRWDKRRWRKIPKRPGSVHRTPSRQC
KiSS-1 receptor (Homo sapiens), sequence (Q969F8 whole entry, looked up): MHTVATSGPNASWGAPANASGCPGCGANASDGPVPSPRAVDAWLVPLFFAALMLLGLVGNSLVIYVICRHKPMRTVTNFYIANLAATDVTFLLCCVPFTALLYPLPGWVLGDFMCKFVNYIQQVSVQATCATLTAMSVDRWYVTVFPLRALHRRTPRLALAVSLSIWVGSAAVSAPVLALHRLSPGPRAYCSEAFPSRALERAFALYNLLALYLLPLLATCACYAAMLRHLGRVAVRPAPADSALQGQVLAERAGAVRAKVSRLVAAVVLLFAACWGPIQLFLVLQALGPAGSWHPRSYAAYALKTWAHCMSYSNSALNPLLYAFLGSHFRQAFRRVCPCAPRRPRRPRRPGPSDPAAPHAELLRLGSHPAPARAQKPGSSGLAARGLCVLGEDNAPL
Beta-2 adrenergic receptor (Homo sapiens), sequence (P07550 whole entry, looked up): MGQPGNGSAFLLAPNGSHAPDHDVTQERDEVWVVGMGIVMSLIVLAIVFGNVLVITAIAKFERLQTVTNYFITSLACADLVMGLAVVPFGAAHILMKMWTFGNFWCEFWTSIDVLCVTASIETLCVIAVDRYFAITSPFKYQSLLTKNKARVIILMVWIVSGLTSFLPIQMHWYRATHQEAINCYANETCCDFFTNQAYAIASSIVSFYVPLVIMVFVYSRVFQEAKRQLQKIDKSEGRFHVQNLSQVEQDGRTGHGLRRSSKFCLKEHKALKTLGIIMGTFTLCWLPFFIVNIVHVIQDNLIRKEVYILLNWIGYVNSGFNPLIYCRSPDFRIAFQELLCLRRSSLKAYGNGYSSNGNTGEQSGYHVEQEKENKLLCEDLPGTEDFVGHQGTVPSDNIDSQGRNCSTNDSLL

Take `Cc1cc2c3c(c1)C(c1ccccc1)=N[C@@H](NC(=O)c1ccncc1)C(=O)N3CC2`: the Potency entry in assay [1], in [2], in [3], in assay [4], in assay [5] and in assay [6] was “inactive” in each case. Also, the Potency entry in [7], in assay [8], in assay [9], in assay [10], in [11] and in assay [12] was “inactive” each time. Also, the Potency entry in [13] and in assay [14] was “inactive” in each case.
For the molecule `CCOP(=O)(OCC)Oc1cc(C)nc(C(C)C)n1`, the Potency entry in [1], in assay [2], in assay [3], in [4], in assay [5] and in assay [7] was “inactive” each time. Besides, the Potency result in assay [8], in assay [15], in [9], in assay [11], in assay [12] and in assay [13] was “inactive” each time. Further, the Potency result in assay [16], in assay [17], in [18], in [19], in assay [20] and in assay [14] was “inactive” throughout.
As for `CC(C)(C)C(=O)C(Oc1ccc(Cl)cc1)n1cncn1` (stereo not given), the Potency entry in assay [1], in [2], in assay [3], in assay [4], in assay [5] and in [7] was “inactive” each time. Also, the Potency entry in [8], in [15], in assay [9], in assay [10], in [11] and in assay [13] was “inactive” throughout. The Potency entry in assay [17], in assay [18], in assay [19], in assay [20] and in [14] was “inactive” each time.
Regarding `CNC(=O)Oc1cc(C)c(N(C)C)c(C)c1`, the Potency result in [1], in [2], in assay [3], in assay [4], in assay [5] and in [7] was “inactive” each time. The Potency result in [8], in assay [15], in assay [9], in assay [10], in assay [11] and in assay [12] was “inactive” each time. Further, the Potency result in [16], in assay [17], in [18], in assay [20] and in assay [14] was “inactive” in each case.
As to `COP(=O)(OC)O/C(=C/Cl)c1cc(Cl)c(Cl)cc1Cl`, the Potency result in assay [1], in assay [3], in assay [4], in assay [5], in [7] and in assay [8] was “inactive” in each case. Besides, the Potency result in assay [15], in [9], in assay [12], in [13], in assay [16] and in [18] was “inactive” in each case. Also, the Potency result in [14] was “inactive”. Further, the Potency was 51.3 µM (active) in assay [2] and 15.8 µM (active) in [10].
Take `O=[N+]([O-])c1c(Cl)c(Cl)cc(Cl)c1Cl`: the Potency is 43.3 µM (active) in assay [1]; 9.69 µM (active) in [2]; 36.3 µM (active) in [8]; 11.2 µM (active) in [12]; 3.47 µM (active) in [13]. The Potency result in assay [3], in assay [4], in [5], in [6], in assay [15] and in assay [11] was “inactive” each time. For the same molecule, the Potency entry in [17] and in assay [18] was “inactive” throughout.
Consider `CCOC(=O)CCN(SN(C)C(=O)Oc1cccc2c1OC(C)(C)C2)C(C)C`, for which the Potency entry in assay [1], in [3], in assay [4], in assay [5], in [7] and in assay [8] was “inactive” in each case. Further, the Potency result in assay [15], in assay [9], in assay [10], in assay [11], in [12] and in assay [13] was “inactive” throughout. Moreover, the Potency result in [18], in assay [19] and in [14] was “inactive” throughout. Further, the Potency in [2] was 61.1 µM (active).
Regarding `CC(C)N(Cc1ccccc1)C(=O)C(C)(C)C`, the Potency result in assay [1], in assay [2], in assay [3], in assay [4], in assay [5] and in [6] was “inactive” in each case. For the same molecule, the Potency result in assay [15], in assay [10], in assay [11], in assay [12], in [13] and in [16] was “inactive” each time. Moreover, the Potency entry in assay [17], in assay [18] and in [14] was “inactive” each time.

Values taken from PubChem BioAssay (Tox21).
